# Source: paper PMC7862700, “An all-to-all approach to the identification of sequence-specific readers for epigenetic DNA modifications on cytosine”
# Legend:
# Test in all cases: DAPPL (digital affinity profiling via proximity ligation, sequencing); 10 mM Tris-HCl pH 7.5, 50 mM NaCl, 1 mM DTT, 4% glycerol, room temperature, 30 min; GST-TFs on glutathione beads, 16-mer random dsDNA library, 0.1% formaldehyde crosslink after washing; high values mean tight binding
# [1] = biological target: T1, FLI1 (Homo sapiens, UniProt Q01543 1-452); settings: protein: recombinant; tags: N-terminal GST; dsDNA, one strand shown
# T1 sequence: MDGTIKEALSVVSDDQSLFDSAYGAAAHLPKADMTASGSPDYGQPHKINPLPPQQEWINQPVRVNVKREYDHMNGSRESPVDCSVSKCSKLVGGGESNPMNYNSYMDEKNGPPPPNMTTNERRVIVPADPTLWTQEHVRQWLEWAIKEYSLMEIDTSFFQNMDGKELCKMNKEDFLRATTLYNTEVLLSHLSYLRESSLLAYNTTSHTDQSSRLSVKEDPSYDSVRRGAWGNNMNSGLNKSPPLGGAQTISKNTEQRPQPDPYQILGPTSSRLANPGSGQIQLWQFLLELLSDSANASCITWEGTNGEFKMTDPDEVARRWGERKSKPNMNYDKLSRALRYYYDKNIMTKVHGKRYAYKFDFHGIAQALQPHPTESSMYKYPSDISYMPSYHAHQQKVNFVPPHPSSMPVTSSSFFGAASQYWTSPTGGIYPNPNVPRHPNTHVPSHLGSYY
# How it was run: (§1)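 GST fusions of human transcription factors were expressed in yeast and captured with glutathione beads. Once given DNA barcodes and pooled alongside a tag-only sample, they were incubated for 30 min at room temperature with 200 nmole of a random double-stranded 16-mer DNA library in Tris/NaCl/DTT/glycerol buffer, then washed, crosslinked (0.1% formaldehyde), proximity-ligated, PCR-amplified and sequenced on an Illumina NextSeq500. The binding signal of each hexamer is its read frequency for a factor divided by its frequency for the tag-only sample.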
# [2] = biological target: T2, ELK1 (Homo sapiens, UniProt P19419 1-428); settings: protein: recombinant; tags: N-terminal GST; dsDNA, one strand shown
# T2 sequence: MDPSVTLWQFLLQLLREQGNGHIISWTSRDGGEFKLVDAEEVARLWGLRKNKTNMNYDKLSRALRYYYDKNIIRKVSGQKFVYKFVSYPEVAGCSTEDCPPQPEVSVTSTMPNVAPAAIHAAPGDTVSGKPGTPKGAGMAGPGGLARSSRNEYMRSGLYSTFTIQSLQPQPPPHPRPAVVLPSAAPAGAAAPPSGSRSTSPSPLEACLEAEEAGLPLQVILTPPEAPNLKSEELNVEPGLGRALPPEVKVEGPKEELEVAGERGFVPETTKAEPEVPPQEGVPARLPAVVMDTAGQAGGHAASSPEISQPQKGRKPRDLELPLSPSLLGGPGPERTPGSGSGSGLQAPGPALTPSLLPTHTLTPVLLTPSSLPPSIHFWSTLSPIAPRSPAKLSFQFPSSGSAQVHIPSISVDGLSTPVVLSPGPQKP
# How it was run: as §1
# [3] = biological target: T3, GABPA (Homo sapiens, UniProt Q06546 1-454); settings: protein: recombinant; tags: N-terminal GST; dsDNA, one strand shown
# T3 sequence: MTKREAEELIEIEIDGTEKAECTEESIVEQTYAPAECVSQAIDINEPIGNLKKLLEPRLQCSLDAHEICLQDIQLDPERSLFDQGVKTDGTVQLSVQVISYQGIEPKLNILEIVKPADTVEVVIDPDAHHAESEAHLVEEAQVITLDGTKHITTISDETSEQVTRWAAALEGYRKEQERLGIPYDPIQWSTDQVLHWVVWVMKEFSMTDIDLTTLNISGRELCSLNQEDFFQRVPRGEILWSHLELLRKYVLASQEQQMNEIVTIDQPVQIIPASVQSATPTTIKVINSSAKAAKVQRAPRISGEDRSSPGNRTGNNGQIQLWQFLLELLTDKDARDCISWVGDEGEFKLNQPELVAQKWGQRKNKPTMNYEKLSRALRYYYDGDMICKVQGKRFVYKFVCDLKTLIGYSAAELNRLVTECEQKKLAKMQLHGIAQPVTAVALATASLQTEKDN
# How it was run: as §1
# [4] = biological target: T4, ERG (Homo sapiens, UniProt P11308 1-479); settings: protein: recombinant; tags: N-terminal GST; dsDNA, one strand shown
# T4 sequence: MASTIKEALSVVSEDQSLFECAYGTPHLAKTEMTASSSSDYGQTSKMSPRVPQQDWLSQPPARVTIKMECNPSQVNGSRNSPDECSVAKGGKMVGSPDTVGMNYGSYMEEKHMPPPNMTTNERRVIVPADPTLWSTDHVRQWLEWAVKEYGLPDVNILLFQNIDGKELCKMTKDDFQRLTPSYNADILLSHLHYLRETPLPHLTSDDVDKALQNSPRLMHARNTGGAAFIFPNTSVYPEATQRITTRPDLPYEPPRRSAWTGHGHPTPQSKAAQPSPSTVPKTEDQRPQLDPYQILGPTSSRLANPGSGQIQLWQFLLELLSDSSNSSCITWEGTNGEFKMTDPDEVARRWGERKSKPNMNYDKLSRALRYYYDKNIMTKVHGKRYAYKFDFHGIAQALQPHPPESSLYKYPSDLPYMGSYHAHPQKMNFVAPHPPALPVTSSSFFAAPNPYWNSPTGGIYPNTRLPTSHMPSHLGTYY
# How it was run: as §1
# [5] = biological target: ELF1 (Homo sapiens, UniProt P32519 1-619); settings: protein: recombinant; tags: N-terminal GST; dsDNA, one strand shown
# Chain of ELF1 (P32519 whole entry): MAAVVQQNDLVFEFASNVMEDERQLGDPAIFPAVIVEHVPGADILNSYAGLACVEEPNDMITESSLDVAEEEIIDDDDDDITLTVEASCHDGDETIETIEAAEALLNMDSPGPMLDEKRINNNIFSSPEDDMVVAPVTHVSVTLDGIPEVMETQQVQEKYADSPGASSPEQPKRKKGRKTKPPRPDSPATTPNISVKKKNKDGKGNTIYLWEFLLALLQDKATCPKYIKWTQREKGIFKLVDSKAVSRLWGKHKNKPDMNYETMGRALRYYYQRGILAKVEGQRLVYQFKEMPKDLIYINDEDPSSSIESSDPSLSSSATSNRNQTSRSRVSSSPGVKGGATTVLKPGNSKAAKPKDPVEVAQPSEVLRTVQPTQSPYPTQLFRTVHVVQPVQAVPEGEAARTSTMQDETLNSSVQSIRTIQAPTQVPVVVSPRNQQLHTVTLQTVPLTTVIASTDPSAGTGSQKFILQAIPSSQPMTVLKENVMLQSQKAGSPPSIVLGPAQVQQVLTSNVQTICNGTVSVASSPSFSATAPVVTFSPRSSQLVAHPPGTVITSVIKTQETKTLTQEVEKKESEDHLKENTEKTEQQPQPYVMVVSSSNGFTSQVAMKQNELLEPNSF
# How it was run: as §1
# [6] = biological target: T5, EHF (Homo sapiens, UniProt Q9NZC4 1-300); settings: protein: recombinant; tags: N-terminal GST; dsDNA, one strand shown
# T5 sequence: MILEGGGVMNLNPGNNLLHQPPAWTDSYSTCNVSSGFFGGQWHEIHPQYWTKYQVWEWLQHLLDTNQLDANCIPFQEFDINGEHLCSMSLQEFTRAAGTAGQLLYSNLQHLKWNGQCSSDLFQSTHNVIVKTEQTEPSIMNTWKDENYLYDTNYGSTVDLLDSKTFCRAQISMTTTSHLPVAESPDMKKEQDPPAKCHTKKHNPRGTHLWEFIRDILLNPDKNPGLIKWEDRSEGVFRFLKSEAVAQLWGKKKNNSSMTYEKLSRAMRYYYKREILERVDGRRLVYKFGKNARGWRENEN
# How it was run: as §1
# [7] = biological target: SPI1 (Homo sapiens, UniProt P17947 1-270); settings: protein: recombinant; tags: N-terminal GST; dsDNA, one strand shown
# How it was run: as §1
# [8] = biological target: SPIB (Homo sapiens, UniProt Q01892 1-262); settings: protein: recombinant; tags: N-terminal GST; dsDNA, one strand shown
# Chain of SPIB (Q01892 whole entry): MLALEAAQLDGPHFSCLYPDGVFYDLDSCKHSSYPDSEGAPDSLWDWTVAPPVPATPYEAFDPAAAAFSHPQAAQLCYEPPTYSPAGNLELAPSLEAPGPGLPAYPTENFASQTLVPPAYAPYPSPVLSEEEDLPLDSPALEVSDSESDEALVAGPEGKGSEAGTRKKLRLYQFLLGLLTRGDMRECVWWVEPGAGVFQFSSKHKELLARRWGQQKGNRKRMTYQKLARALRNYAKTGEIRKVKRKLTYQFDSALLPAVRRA
# How it was run: as §1
# [9] = biological target: T6, ELK3 (Homo sapiens, UniProt P41970 1-407); settings: protein: recombinant; tags: N-terminal GST; dsDNA, one strand shown
# T6 sequence: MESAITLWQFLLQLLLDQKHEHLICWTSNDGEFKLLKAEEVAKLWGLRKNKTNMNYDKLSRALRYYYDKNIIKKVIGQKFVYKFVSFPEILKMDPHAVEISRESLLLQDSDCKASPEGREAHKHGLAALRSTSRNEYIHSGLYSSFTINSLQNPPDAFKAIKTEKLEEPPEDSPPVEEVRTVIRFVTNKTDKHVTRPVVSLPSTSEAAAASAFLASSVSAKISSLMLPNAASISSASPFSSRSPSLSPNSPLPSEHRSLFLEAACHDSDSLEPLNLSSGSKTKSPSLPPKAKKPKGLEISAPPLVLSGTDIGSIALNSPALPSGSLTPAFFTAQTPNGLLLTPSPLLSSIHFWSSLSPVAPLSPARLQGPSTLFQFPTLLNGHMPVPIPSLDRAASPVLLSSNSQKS
# How it was run: as §1
# [10] = biological target: T7, FEV (Homo sapiens, UniProt Q99581 1-238); settings: protein: recombinant; tags: N-terminal GST; dsDNA, one strand shown
# T7 sequence: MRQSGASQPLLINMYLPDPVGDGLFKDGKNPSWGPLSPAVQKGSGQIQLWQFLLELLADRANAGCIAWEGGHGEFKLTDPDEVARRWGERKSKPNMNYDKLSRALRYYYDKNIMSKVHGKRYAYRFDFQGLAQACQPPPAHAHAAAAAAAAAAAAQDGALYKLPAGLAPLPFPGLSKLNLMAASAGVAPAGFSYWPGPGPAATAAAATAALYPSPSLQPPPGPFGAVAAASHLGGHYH
# How it was run: as §1
# [11] = biological target: ETV5 (Homo sapiens, UniProt P41161 1-510); settings: protein: recombinant; tags: N-terminal GST; dsDNA, one strand shown
# Chain of ETV5 (P41161 whole entry): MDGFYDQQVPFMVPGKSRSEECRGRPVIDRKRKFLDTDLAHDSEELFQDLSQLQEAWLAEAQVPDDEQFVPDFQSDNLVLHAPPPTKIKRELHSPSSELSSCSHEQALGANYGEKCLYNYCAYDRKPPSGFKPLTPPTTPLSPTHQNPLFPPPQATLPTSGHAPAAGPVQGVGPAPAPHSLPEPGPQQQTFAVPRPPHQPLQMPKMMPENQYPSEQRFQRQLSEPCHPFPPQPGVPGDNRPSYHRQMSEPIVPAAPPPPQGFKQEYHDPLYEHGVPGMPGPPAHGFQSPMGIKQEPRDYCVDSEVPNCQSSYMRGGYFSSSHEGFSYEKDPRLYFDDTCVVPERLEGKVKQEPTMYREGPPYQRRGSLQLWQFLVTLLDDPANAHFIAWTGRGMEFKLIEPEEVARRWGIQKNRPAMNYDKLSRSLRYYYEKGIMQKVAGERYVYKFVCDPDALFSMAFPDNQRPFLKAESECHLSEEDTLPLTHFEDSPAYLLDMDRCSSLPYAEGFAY
# How it was run: as §1
# [12] = biological target: HSF1 (Homo sapiens, UniProt Q00613 1-529); settings: protein: recombinant; tags: N-terminal GST; chain copies: 3; dsDNA, one strand shown
# Chain of HSF1 (Q00613 whole entry): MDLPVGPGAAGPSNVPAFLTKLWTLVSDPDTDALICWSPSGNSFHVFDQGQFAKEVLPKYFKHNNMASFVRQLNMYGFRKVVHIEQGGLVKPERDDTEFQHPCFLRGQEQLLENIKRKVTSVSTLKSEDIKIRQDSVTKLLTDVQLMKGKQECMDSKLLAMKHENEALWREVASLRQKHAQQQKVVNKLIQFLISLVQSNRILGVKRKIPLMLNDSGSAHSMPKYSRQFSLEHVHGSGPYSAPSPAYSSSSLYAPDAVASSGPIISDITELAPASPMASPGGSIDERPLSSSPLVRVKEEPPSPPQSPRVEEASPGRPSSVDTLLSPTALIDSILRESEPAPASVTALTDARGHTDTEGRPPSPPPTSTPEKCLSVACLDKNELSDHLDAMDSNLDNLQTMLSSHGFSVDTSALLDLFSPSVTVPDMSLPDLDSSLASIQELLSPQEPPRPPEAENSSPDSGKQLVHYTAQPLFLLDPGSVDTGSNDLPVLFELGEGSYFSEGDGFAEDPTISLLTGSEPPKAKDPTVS
# How it was run: as §1
# [13] = biological target: T8, SPIC (Homo sapiens, UniProt Q8N5J4 1-248); settings: protein: recombinant; tags: N-terminal GST; dsDNA, one strand shown
# T8 sequence: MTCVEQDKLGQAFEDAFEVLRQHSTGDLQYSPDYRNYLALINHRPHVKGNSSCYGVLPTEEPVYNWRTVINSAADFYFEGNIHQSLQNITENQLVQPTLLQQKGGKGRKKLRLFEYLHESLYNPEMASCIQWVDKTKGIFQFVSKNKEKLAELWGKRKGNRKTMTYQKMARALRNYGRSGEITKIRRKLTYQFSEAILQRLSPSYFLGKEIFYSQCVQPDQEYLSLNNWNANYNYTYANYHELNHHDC
# How it was run: as §1
# [14] = biological target: ELF4 (Homo sapiens, UniProt Q99607 1-663); settings: protein: recombinant; tags: N-terminal GST; dsDNA, one strand shown
# Chain of ELF4 (Q99607 whole entry): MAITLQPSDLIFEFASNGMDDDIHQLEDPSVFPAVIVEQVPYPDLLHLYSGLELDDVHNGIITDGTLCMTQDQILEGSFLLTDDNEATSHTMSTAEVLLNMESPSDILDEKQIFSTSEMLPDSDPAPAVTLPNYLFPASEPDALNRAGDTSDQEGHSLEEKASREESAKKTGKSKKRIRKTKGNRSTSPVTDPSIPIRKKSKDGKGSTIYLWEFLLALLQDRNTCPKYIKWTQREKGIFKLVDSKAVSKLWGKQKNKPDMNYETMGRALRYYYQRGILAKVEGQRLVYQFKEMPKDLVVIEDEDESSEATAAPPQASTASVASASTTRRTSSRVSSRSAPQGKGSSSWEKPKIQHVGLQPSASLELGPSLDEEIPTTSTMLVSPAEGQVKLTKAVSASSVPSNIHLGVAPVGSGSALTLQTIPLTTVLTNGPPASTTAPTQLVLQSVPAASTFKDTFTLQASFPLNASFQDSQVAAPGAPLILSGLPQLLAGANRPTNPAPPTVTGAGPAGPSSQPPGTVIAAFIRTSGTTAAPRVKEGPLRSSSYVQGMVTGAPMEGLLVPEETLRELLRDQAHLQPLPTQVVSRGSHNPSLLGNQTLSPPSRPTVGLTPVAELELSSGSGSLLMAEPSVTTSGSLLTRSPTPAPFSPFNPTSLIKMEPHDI
# How it was run: as §1
# [15] = biological target: T9, ELK4 (Homo sapiens, UniProt P28324-2 1-405); settings: protein: recombinant; tags: N-terminal GST; dsDNA, one strand shown
# T9 sequence: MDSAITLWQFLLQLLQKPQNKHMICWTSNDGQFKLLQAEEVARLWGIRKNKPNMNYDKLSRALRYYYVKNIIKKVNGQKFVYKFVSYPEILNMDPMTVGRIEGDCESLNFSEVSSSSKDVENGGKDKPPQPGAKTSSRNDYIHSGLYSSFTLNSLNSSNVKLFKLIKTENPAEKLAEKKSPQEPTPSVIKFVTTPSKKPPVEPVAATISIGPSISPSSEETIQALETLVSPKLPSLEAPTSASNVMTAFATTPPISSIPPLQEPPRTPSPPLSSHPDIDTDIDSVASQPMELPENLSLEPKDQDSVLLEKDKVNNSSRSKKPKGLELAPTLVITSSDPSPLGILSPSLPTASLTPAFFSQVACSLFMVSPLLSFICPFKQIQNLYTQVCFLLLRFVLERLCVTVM
# How it was run: as §1
# [16] = biological target: T10, ETV2 (Homo sapiens, UniProt O00321 1-342); settings: protein: recombinant; tags: N-terminal GST; dsDNA, one strand shown
# T10 sequence: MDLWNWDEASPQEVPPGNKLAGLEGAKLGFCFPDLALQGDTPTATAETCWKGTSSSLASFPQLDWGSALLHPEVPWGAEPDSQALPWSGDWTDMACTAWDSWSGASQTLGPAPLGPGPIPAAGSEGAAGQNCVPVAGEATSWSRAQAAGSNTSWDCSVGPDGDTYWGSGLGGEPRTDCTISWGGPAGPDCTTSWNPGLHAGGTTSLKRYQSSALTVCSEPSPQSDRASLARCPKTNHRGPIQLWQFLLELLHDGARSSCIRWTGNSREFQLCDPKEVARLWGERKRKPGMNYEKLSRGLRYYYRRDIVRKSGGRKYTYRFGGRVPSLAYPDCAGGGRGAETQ
# How it was run: as §1
# [17] = biological target: T11, ELF3 (Homo sapiens, UniProt P78545 1-371); settings: protein: recombinant; tags: N-terminal GST; dsDNA, one strand shown
# T11 sequence: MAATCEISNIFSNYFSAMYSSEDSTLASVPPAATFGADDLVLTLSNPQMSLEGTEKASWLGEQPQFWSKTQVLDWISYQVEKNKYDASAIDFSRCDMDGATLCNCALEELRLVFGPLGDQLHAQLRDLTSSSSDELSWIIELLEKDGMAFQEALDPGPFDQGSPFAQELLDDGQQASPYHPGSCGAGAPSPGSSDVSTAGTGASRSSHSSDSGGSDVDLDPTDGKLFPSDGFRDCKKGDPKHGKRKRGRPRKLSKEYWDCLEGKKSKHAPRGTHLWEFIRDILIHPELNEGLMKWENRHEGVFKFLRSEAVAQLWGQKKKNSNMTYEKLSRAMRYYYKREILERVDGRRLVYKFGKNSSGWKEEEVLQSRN
# How it was run: as §1
# [18] = biological target: CRX (Homo sapiens, UniProt O43186 1-299); settings: protein: recombinant; tags: N-terminal GST; dsDNA, one strand shown
# Chain of CRX (O43186 whole entry): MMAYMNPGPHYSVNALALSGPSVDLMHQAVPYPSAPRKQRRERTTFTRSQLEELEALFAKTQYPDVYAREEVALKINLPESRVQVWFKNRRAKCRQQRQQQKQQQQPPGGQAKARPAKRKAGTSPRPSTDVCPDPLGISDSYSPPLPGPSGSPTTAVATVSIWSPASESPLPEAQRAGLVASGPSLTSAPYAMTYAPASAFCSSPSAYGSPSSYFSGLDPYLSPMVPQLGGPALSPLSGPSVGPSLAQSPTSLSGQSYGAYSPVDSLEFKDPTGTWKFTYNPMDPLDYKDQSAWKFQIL
# How it was run: as §1
# [19] = biological target: ETV1 (Homo sapiens, UniProt P50549 1-477); settings: protein: recombinant; tags: N-terminal GST; dsDNA, one strand shown
# Chain of ETV1 (P50549 whole entry): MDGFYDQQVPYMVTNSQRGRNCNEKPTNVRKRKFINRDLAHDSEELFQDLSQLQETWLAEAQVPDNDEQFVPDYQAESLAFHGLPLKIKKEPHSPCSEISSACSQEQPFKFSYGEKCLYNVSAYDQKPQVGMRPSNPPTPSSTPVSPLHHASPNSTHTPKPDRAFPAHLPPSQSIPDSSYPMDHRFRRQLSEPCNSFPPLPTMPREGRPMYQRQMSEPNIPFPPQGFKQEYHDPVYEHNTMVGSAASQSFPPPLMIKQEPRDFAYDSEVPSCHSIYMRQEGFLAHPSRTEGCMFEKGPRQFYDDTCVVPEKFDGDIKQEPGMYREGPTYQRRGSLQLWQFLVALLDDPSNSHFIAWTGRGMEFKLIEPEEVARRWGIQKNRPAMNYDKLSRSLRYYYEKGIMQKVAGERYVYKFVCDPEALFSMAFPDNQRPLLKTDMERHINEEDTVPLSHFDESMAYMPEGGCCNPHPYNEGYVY
# How it was run: as §1
sequence,measurement,setting,value
AATGAG,binding signal,[1],"1.09 fold enrichment (6-mer frequency, TF over GST control)"
same,binding signal,[2],"1.18 fold enrichment (6-mer frequency, TF over GST control)"
same,binding signal,[3],"1.22 fold enrichment (6-mer frequency, TF over GST control)"
same,binding signal,[4],"1.12 fold enrichment (6-mer frequency, TF over GST control)"
same,binding signal,[5],"1.14 fold enrichment (6-mer frequency, TF over GST control)"
same,binding signal,[6],"1.18 fold enrichment (6-mer frequency, TF over GST control)"
same,binding signal,[7],"1.51 fold enrichment (6-mer frequency, TF over GST control)"
same,binding signal,[8],"1.08 fold enrichment (6-mer frequency, TF over GST control)"
same,binding signal,[9],"1.23 fold enrichment (6-mer frequency, TF over GST control)"
same,binding signal,[10],"1.14 fold enrichment (6-mer frequency, TF over GST control)"
same,binding signal,[11],"1.17 fold enrichment (6-mer frequency, TF over GST control)"
same,binding signal,[12],"1.05 fold enrichment (6-mer frequency, TF over GST control)"
same,binding signal,[13],"1.31 fold enrichment (6-mer frequency, TF over GST control)"
same,binding signal,[14],"1.14 fold enrichment (6-mer frequency, TF over GST control)"
same,binding signal,[15],"1.14 fold enrichment (6-mer frequency, TF over GST control)"
same,binding signal,[16],"1.46 fold enrichment (6-mer frequency, TF over GST control)"
same,binding signal,[17],"1.25 fold enrichment (6-mer frequency, TF over GST control)"
same,binding signal,[18],"1.08 fold enrichment (6-mer frequency, TF over GST control)"
same,binding signal,[19],"1.21 fold enrichment (6-mer frequency, TF over GST control)"
